Source: PubChem BioAssay AID2606 (The Scripps Research Institute Molecular Screening Center, 2010)
About 160 (0.05%) of roughly 320,000 compounds were called active. Cut-off read from the data, not from the text of the source: active = inhibition above about 38%; inactive = the rest. The sample as a whole holds a higher share of actives than the screen did.

Target: Serine protease Rv3671c (Mycobacterium tuberculosis (strain ATCC 25618 / H37Rv)) (UniProt P9WHR9)
Assay: Rv3671c serine protease inhibitors, primary screen, biochemical, fluorescence polarization, M. tuberculosis H37Rv (AID 2606);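 note: extracellular domain of Rv3671c used as enzyme; 0% = enzyme with DMSO and 100% = no enzyme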
Details: at 5.96 µM; stronger effect = higher value

Sequence of Serine protease Rv3671c (Mycobacterium tuberculosis (strain ATCC 25618 / H37Rv)) (P9WHR9 whole entry, looked up, the tested form may be a part): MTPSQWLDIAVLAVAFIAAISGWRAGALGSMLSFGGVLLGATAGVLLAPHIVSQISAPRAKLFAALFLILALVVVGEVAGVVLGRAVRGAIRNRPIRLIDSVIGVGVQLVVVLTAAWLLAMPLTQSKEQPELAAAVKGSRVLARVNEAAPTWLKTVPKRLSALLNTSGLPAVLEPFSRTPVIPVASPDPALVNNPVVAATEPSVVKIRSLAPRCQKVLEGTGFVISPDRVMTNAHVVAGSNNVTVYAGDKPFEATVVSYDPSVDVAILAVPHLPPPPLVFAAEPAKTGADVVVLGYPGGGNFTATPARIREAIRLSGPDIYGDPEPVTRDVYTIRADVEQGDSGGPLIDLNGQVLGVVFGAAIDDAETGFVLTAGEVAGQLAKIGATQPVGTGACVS

| SMILES | inhibition |
| --- | --- |
| Cc1nc2nc[nH]n2c(=O)c1NC(=O)c1cccc(OCC(C)C)c1 | 2.66% (inactive) |
| COc1ccccc1C(=O)Nc1ccc(OCC(=O)N2CCCCC2)cc1 | -8.76% (inactive) |
| CC(C)CC(COCc1ccc(Cl)cc1)N1CCN(C(=O)c2ccc(C(F)(F)F)cc2)CCC1=O (stereo not drawn) | -15.8% (inactive) |
| CCN(C(=O)CSc1nnnn1-c1ccccc1OC)C1CCS(=O)(=O)C1 (stereo not drawn) | 2.72% (inactive) |
| CC(c1nnc(SCC(=O)Nc2sccc2C#N)n1-c1ccc(Cl)cc1)N(C)C (stereo not drawn) | 3.82% (inactive) |
| CC1(c2ccccc2)NC(=O)N(CC(=O)N2CC(=O)Nc3ccccc32)C1=O (stereo not drawn) | -3.96% (inactive) |
| Nc1nc(-c2sc3nc4c(cc3c2N)CCCC4)nc(N2CCOCC2)n1 | -3.34% (inactive) |
| Cc1ccc(-c2ccnc3nc(Sc4ncc(C(F)(F)F)cc4Cl)nn23)cc1 | -7.05% (inactive) |
| CCc1cccc(NC(=O)CCCN2C(=O)C(c3ccccc3)Oc3cccnc32)c1 (stereo not drawn) | -9.9% (inactive) |
| C=C1CCC(N(O)c2cc(C)on2)C(=C)CCC2C1CC2(C)C (stereo not drawn) | -8.68% (inactive) |
| CCOc1ccc(N(CC(=O)Nc2cccc(OC)c2)S(C)(=O)=O)cc1 | -3.74% (inactive) |
| O=C1CN(C(=O)COc2c(Cl)cccc2Cl)c2ccccc2N1 | 0.62% (inactive) |
| O=C(NC1CC1)C1=C[C@H](c2coc3ccccc3c2=O)C[C@H](OCCCCO)O1 | 2.33% (inactive) |
| CN(C)CC(C)(C)CNC(=O)c1cc(Br)cc(Br)c1O | 9.55% (inactive) |
| CS(=O)(=O)c1ccc(Cl)c(NC(=O)COC(=O)c2ncc(Cl)c(Cl)c2Cl)c1 | 0.74% (inactive) |
| COc1ccccc1Nc1nnc(SC(C)C(=O)NC2CC2)s1 (stereo not drawn) | 6.85% (inactive) |
| O=C(CCc1nnc2ccc(NCc3ccccc3Cl)nn12)NCC1CCN(C2CCCC2)C1 (stereo not drawn) | -2.3% (inactive) |
| COP1(=O)C[C@@H](O)[C@@H](O)[C@@H](COCc2ccccc2)O1 (stereo partly drawn) | -2.74% (inactive) |
| CC(Sc1nnc(-c2cccs2)n1C1CC1)C(=O)NCC1CCCO1 (stereo not drawn) | 3.19% (inactive) |
| CCOc1ccc(OCC)c(NC(=O)CN(C)S(=O)(=O)c2cccc3nsnc23)c1 | 4.81% (inactive) |

| SMILES | inhibition |
| --- | --- |
| O=C(CNS(=O)(=O)c1ccc2ccccc2c1)Nc1ccc(F)c(F)c1F | 2.38% (inactive) |
| COC(=O)c1cccc(N(CC(=O)NCC2CCCO2)C(=O)CCC(=O)Nc2cc(C)on2)c1 (stereo not drawn) | -6.9% (inactive) |
| CCCCCCCNc1nc(Cl)nc(NCCO)n1 | 1.57% (inactive) |
| O=C(c1ccccc1F)N1CCN(S(=O)(=O)c2ccc(Br)cc2)CC1 | -4.63% (inactive) |
| O=C1Nc2cc(C(=O)N3CCN(c4ccc(F)cc4)CC3)ccc2NC1CSCc1cccc(F)c1 (stereo not drawn) | -19.6% (inactive) |
| CC(C)n1c(-c2ccncc2)n[nH]c1=S | -6.36% (inactive) |
| C=CC(COCc1ccccc1)N(CC(=O)OC)S(=O)(=O)c1cc(Br)ccc1OC (stereo not drawn) | 0.38% (inactive) |
| CC(C)n1c(O)c(N=Nc2ccccn2)c2ccccc21 | 3.27% (inactive) |
| CN(C)C(=O)N=NC(=O)N(C)C | -1.83% (inactive) |
| O=[N+]([O-])c1ccc2nc(-c3ccccn3)[nH]c2c1 | 4.37% (inactive) |
| CC(=O)Nc1c2c(nn1-c1ccc(C)cc1C)CS(=O)C2 (stereo not drawn) | -11.2% (inactive) |
| COc1cccc(/C=C2\SC(=N)N(c3ccc(F)cc3)C2=O)c1 | 7.8% (inactive) |
| CCOc1ccc(S(=O)(=O)N2CCC(c3ccccc3)CC2)cc1C(=O)O | 2.59% (inactive) |
| CSCc1ccc(C(=O)Nc2cc(C)cc(C)c2)cc1 | 6.14% (inactive) |
| O=C1CCCN1CCCNC(=S)Nc1ccc(F)c(Cl)c1 | -6.09% (inactive) |
| CCn1ncc(CNC(=O)C2(C)CC2(Br)Br)c1C (stereo not drawn) | -2.88% (inactive) |
| CCC(C)CCN1CCN=C1N(C)C (stereo not drawn) | -3.18% (inactive) |
| COc1ccc(Cn2c(O)c(/C=C3/C=CC=N3)c(=O)[nH]c2=O)cc1 | -6.46% (inactive) |
| CCN(CC)c1ccc(C2C3CCCCC3(O)CCN2CC(=O)Nc2ccccc2)cc1 (stereo not drawn) | 5.48% (inactive) |
| CCS(=O)(=O)N1Cc2ccccc2CC1C(=O)Nc1nc2ccc(F)cc2s1 (stereo not drawn) | -18.8% (inactive) |

| SMILES | inhibition |
| --- | --- |
| O=C(Cn1ccc([N+](=O)[O-])n1)NCc1cccs1 | 2.31% (inactive) |
| COc1cc([N+](=O)[O-])cc([N+](=O)[O-])c1NC(=O)N1CCOCC1 | 0.53% (inactive) |
| CCCCn1c(N)c(N(CCOC)C(=O)c2cccc(S(=O)(=O)N(C)c3ccccc3)c2)c(=O)[nH]c1=O | 3.05% (inactive) |
| CCO[C@@H]1OC(C(=O)NC2CC2)=C[C@H](C)[C@H]1CCCO | 3.42% (inactive) |
| CNC(=O)/C(C#N)=C/c1c(F)cccc1Cl | -0.68% (inactive) |
| Cc1ccccc1CCN(CC(=O)NC1CCCCC1)C(=O)c1csnn1 | -0.33% (inactive) |
| C/C(=N/NC(=O)CN1CCN(S(=O)(=O)c2ccc(Br)cc2)CC1)c1ccncc1 | -1.08% (inactive) |
| CCOc1ccc(S(=O)(=O)N(CC(=O)NCC(F)(F)F)Cc2ccco2)cc1 | 4.73% (inactive) |
| COCCn1c(N)c(NCc2ccccc2)c(=O)[nH]c1=O | -10.5% (inactive) |
| Cc1noc(C)c1NC(=O)Nc1ccc2c(c1)C(=O)N([C@H](C)CO)C[C@H](C)[C@@H](CN(C)C(=O)Nc1ccc(C(F)(F)F)cc1)O2 | 0.65% (inactive) |
| O=S(=O)(NC1CC2CCC1C2)c1ccc(Cl)cc1 (stereo not drawn) | 0.26% (inactive) |
| CCCCNC(=O)C1(c2ccc(OC)cc2)CCOCC1 | 1.73% (inactive) |
| Cn1cnc(S(=O)(=O)Nc2ccc3c(c2)OCCO3)c1 | -5.54% (inactive) |
| CC(C(=O)N1CCN(c2ccccc2F)CC1)c1ccc([N+](=O)[O-])cc1 (stereo not drawn) | 7.31% (inactive) |
| C=CCn1c(=S)[nH]c2scc(-c3ccco3)c2c1=O | 6.27% (inactive) |
| Cc1cc(F)ccc1S(=O)(=O)Nc1ncnc2scc(-c3ccc(F)cc3)c12 | -10.2% (inactive) |
| O=C(CN(c1cc(C(F)(F)F)ccc1Cl)S(=O)(=O)c1ccccc1)NCc1cccnc1 | 4.36% (inactive) |
| O=C1c2ccccc2C(=O)N1CCC(O)C[N+](=O)[O-] (stereo not drawn) | -0.34% (inactive) |
